PubChem BioAssay (EPA / NIEHS)
Results filed as inconclusive are left out. Activity calls are given as the source filed them. Rule for the calls: active = hit-call score of the fitted dose curve at least 0.9, where 1 is the maximum; inconclusive = response in the unintended direction; inactive = score below 0.9.

Molecular target: human NIMA (Never In Mitosis Gene A)-Related Kinase 2 (NEK2), NEK2 (gene 4751) (UniProt P51955)
Assay: NVS_ENZ_hNEK2: NovaScreen (NVS) Enzymatic Assay for human NIMA (Never In Mitosis Gene A)-Related Kinase 2 (NEK2) (AID 2283188)
Protocol: NVS_ENZ_hNEK2 is a biochemical, single-readout assay that uses extracted gene-proteins in a cell-free assay. Measurements were taken 1 hour after chemical dosing in a 384-well plate.NVS_ENZ_hNEK2 is one of one assay component(s) measured or calculated from the NVS_ENZ_hNEK2 assay. It is designed to make measurements of enzyme activity, a form of enzyme reporter, as detected with fluorescence intensity signals by Fluorescence and electrophoretic mobility shift technology.Data from the assay component NVS_ENZ_hNEK2 was analyzed into 1 assay endpoint. This assay endpoint, NVS_ENZ_hNEK2, was analyzed in the positive analysis fitting direction relative to DMSO as the negative control and baseline of activity. Using a type of enzyme reporter, loss-of-signal activity can be used to understand changes in the enzymatic activity as they relate to the gene NEK2. Furthermore, this assay endpoint can be referred to as a primary readout, because this assay has produced multiple assay endpoints where this one serves a enzymatic activity function. To generalize the intended target to other relatable targets, this assay endpoint is annotated to the kinase intended target family, where the subfamily is serine/threonine kinase.
Binding assays used specific radioligands (tritiated, iodinated) with non-radioactive competitive displacement ligands in agonist or antagonist protocols (as indicated) and various reference compounds and inhibitors to titrate specific binding to receptors and transporters. Most enzyme assays (CYPs, kinases, phosphatases, proteases, HDACs) used recombinant protein and specific substrates (fluorescence mostly, some colorimetric and radioactive) and inhibitors, followed by a biochemical separation of substrate and product. All assays for the biochemical HTS were initially run in duplicate at a single concentration (10 uM for CYP450 assays and 25 uM for all others). […] Each assay was run with positive and negative controls, and concurrent controls on every plate. The follow-up (secondary) screen tested active chemical-pairs in concentration series, as well as a few additional assays not tested in the primary screen, some selected negative inactives, and several cases re-run in the concentration series for confirmatory purposes.

Chain of human NIMA (Never In Mitosis Gene A)-Related Kinase 2 (NEK2), NEK2 (gene 4751) (P51955 whole entry, looked up): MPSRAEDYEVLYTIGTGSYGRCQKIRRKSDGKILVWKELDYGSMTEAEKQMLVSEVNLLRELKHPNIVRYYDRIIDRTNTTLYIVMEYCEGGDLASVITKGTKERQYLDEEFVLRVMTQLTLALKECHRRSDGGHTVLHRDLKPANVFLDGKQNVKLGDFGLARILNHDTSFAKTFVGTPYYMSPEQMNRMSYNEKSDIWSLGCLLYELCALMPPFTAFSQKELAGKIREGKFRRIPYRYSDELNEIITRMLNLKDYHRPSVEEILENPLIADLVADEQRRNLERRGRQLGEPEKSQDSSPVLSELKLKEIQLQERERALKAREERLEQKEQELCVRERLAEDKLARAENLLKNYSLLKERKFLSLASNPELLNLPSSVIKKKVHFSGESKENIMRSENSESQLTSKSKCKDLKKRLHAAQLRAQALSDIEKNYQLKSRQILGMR

Row | SMILES | outcome | AC50
1 | Cc1ccc2ncccc2c1 | inactive | –
2 | CN1C(=O)N(c2ccccc2Br)Cc2cnc(Nc3ccc4c(c3)OCC(CO)O4)nc21 (configuration not stated) | – | 2.29 nM (active)
3 | Cc1nc(-c2ccccn2)ncc1C(=O)Nn1cc(C)c2cc(F)ccc21 | inactive | –
4 | CC(C)(C)c1csc(-c2cc3cc(OCc4ccccc4CC(=O)O)ccc3o2)n1 | inactive | –
5 | COc1cc(C(=O)NC2CCN(C)CC2)ccc1Nc1ncc2c(n1)N(C1CCCC1)CC(F)(F)C(=O)N2C | inactive | –
6 | CCCCC=O | inactive | –
7 | c1ccc(C(O[C@@H]2CCCN(CCc3ccc4c(c3)OCO4)C2)c2ccccc2)cc1 | inactive | –
8 | CC/C(=C(/CC)c1ccc(O)cc1)c1ccc(O)cc1 | inactive | –
9 | CN(C)c1ccc(N=NS(=O)(=O)O)cc1 | inactive | –
10 | O=CCCCC=O | inactive | –
11 | Oc1ccc(C(c2ccc(O)cc2)C(Cl)(Cl)Cl)cc1 | inactive | –
12 | O=C(O)Cc1cc(I)c(Oc2ccc(O)c(I)c2)c(I)c1 | inactive | –
